Results on nine compounds are retold here after PubChem BioAssay.

In assay [1] the test system is PRMT1 (protein arginine N-methyltransferase 1). Put plainly: PRMT1 binders on small-molecule microarrays, primary screen, biochemical, small-molecule microarray, 635 nm fluorescence (AID 1088).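 Also: binding of Prmt1 protein to compounds spotted on small-molecule microarray slides.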 As to conditions: small-molecule microarray binding, higher = more signal.
Assay [2] can be described thus: yeast growth modulation, basal conditions, primary screen, YJM789 clinical isolate, OD600, 24 h (AID 1089).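 Also: growth of clinical yeast isolate S. cerevisiae YJM 789 seeded 1000 cells per well; test concentration not given here.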 As to conditions: S. cerevisiae YJM789 growth, higher = more signal, called active from +8 up or from −8 down.
Assay [3] in a line: fission yeast growth modulation, primary screen, strain 972, OD600, 24 h, no modulator (AID 1090).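 Also: basal condition with compound alone and no growth modifier present; test concentration not given here.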 As to conditions: S. pombe 972 growth, higher = more signal, called active from +8 up or from −8 down.
Assay [4] is described as follows: S. cerevisiae growth modulation with rapamycin, primary screen, strain BY4716, OD600, 96 h (AID 1091). Also: test concentration not given here. As to conditions: higher = more signal, called active from +8 up or from −8 down.
Assay [5] concerns the target Torsin-1A-interacting protein 2 (Homo sapiens) (UniProt Q8NFQ8). Put plainly: LULL1 binders on small-molecule microarray, primary screen, cell lysate, human LULL1 lysate, 635/667 nm fluorescence (AID 1092).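 Also: probe is lysate of COS7 cells overexpressing human LULL1; score merges per-feature 667 nm fluorescence with signal-to-noise.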 As to conditions: hLULL1 lysate binding, 635 nm fluorescence, higher = more signal.
Assay [6] is described as follows: E. coli growth modulation, two-sided OD650, primary screen, E. coli filamentation project, strain DRC41, 24 h (AID 1093).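 Also: MC1000 strain lacking acrAB efflux and sulA so SOS filamentation is blocked; test concentration not given here.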 As to conditions: OD650, 24 h, higher = more signal, called active from +8 up or from −8 down.
Assay [7] is described as follows: small-molecule microarray binders of probe aLefty2, primary screen, biochemical, biotinylated probe, 635/667 nm fluorescence (AID 1094).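 Also: score merges spot fluorescence near 667 nm with spot signal-to-noise ratio.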 The following applies: higher = more signal.
In assay [8] the test system is Noggin (protein binding on small-molecule microarray). Put plainly: Noggin binders on small-molecule microarray, primary screen, biochemical, 635/667 nm fluorescence (AID 1095).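 Also: score merges 667 nm feature fluorescence with signal to noise over triplicate slides.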 As to conditions: 635 nm fluorescence, higher = more signal.
The target in assay [9] is Neurogenic locus notch homolog protein 3 (Homo sapiens) (UniProt Q9UM47). Put plainly: NOTCH3 binders on small-molecule microarray, primary screen, biochemical, 635/667 nm fluorescence (AID 1096). As to conditions: NOTCH3 binding, 635 nm fluorescence, higher = more signal.
Chain of Neurogenic locus notch homolog protein 3 (Homo sapiens) (Q9UM47 whole entry, looked up): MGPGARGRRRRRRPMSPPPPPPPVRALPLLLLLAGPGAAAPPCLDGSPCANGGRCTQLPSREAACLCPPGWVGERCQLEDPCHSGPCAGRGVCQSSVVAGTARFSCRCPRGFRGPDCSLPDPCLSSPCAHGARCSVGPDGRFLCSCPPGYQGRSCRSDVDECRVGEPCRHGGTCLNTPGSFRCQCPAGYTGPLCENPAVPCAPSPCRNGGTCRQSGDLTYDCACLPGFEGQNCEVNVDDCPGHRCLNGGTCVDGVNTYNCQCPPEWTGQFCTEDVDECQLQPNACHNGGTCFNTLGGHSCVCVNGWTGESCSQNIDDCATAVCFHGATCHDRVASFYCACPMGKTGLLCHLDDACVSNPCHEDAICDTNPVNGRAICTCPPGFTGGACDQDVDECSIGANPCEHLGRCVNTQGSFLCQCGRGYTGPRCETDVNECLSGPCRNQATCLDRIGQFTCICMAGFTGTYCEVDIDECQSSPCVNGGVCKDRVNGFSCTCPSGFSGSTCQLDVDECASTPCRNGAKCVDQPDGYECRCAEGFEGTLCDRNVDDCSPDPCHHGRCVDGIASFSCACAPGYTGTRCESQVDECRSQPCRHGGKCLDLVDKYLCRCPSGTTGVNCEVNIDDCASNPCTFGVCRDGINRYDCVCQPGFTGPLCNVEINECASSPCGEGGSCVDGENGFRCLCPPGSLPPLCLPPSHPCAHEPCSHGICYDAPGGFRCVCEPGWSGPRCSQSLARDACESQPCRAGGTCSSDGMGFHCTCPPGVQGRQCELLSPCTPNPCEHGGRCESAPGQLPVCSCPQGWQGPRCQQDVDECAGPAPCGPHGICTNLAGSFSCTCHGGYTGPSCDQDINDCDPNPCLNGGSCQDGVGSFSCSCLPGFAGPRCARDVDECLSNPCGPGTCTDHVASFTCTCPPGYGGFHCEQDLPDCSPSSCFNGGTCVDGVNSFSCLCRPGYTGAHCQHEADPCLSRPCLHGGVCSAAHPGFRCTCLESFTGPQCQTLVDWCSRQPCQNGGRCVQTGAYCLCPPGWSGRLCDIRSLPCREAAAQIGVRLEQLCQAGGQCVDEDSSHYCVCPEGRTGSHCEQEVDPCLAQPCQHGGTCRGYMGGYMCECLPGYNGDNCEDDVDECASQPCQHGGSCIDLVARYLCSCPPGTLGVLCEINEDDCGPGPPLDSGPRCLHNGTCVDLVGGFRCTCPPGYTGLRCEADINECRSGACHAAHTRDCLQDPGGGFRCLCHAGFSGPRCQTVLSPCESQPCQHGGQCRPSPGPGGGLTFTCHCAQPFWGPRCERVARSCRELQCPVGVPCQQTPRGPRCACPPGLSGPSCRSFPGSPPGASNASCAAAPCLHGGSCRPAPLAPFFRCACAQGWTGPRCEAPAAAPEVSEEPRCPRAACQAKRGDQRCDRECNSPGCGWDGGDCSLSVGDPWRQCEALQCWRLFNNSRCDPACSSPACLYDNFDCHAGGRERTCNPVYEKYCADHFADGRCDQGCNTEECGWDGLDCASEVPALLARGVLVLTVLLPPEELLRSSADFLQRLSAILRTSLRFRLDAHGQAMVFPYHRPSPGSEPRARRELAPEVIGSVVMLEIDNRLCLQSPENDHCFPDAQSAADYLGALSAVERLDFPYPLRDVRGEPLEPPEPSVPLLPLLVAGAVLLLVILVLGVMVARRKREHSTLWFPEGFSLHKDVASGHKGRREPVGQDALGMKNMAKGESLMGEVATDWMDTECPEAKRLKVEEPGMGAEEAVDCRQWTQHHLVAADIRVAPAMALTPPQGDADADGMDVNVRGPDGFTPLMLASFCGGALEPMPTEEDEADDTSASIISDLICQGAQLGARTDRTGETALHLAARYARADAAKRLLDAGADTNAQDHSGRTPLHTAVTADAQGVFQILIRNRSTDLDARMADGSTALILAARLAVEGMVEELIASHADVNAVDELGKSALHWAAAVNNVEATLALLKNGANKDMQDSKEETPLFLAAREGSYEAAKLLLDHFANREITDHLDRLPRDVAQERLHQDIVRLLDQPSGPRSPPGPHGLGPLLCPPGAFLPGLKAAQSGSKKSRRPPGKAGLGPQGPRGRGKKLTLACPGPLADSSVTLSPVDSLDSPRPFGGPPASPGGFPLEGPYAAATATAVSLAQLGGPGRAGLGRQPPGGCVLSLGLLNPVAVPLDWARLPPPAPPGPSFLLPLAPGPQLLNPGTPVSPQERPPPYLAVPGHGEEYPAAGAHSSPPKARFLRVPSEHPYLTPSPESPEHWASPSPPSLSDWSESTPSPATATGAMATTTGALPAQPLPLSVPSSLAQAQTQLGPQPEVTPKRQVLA
Assay [10] can be described thus: small-molecule microarray binders of probe aEGFR, primary screen, biochemical, biotinylated probe, 635/667 nm fluorescence (AID 1097).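 Also: probe is a biotinylated anti-EGFR antibody binding compounds printed on slides; score combines fluorescence near 667 nm and signal to noise of each spot.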 The following applies: higher = more signal.
Assay [11] has as its system Plasmodium falciparum Sir2 (PF13_0152, Sir2A). Put plainly: pfSir2 binders on small-molecule microarrays, primary screen, biochemical, small-molecule microarray, 635 nm fluorescence (AID 1098).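 Also: score merges spot fluorescence intensity with its signal-to-noise ratio.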 As to conditions: small-molecule microarray binding, fluorescence 635 nm; higher = more signal.
Assay [12] is described as follows: small-molecule microarray binders of probe aDKK1, primary screen, biochemical, biotinylated probe, 635/667 nm fluorescence (AID 1099).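 Also: score merges 667nm spot fluorescence with signal to noise across triplicate slides; reference of the scale not given here.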 As to conditions: higher = more signal.
Assay [13] can be described thus: small-molecule microarray binders of probe aCHRDL2, primary screen, biochemical, biotinylated probe, 635/667 nm fluorescence (AID 1100). The following applies: higher = more signal.
Assay [14] can be described thus: splicing luciferase reporter signal modulators, primary screen, spliceosome inhibition project, cell-based, HEK293, splice +/- reporter (AID 1101).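 Also: HEK293 cells carrying a splicing-competent luciferase reporter gene; test concentration not given here.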 As to conditions: luminescence, 24 h, higher = more signal, called active from +8 up or from −8 down. Background: Reporter assays use an easily measured gene product as a stand-in for the process of interest.
Assay [15] deals with Fibroblast growth factor 10 (Homo sapiens) (UniProt O15520). The assay can be described thus: FGF10 binders on small-molecule microarrays, primary screen, biochemical, small-molecule microarray, 635 nm fluorescence (AID 1102). The following applies: FGF10 binding, fluorescence 635 nm, higher = more signal.
Chain of Fibroblast growth factor 10 (Homo sapiens) (O15520 whole entry, looked up): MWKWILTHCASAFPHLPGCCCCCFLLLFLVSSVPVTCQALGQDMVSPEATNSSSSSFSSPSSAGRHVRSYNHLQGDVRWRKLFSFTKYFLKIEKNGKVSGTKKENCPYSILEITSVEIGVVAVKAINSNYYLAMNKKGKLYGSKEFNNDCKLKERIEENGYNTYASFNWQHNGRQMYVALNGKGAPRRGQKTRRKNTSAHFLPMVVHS
For assay [16], the system named is glycogen synthase kinase-3 (GSK3A per assay name; protocol says GSK3B). Put plainly: GSK3 binders on small-molecule microarrays, primary screen, biochemical, small-molecule microarray, 635 nm fluorescence, GSK3A (AID 1103). Also: the record names both GSK3A and GSK3B. The following applies: small-molecule microarray binding, fluorescence 635 nm; higher = more signal.
Assay [17] has as its target Epidermal growth factor receptor (Homo sapiens) (UniProt P00533). Put plainly: EGFR binders on small-molecule microarrays, primary screen, biochemical, small-molecule microarray, 635 nm fluorescence (AID 1104).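 Also: score merges 667 nm emission intensity with spot signal to noise over triplicate slides.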 The following applies: EGFR binding, higher = more signal.
For assay [18], the target named is Follistatin-related protein 3 (Homo sapiens) (UniProt O95633). Put plainly: FSTL3 binders on small-molecule microarrays, primary screen, biochemical, small-molecule microarray, 635 nm fluorescence (AID 1105).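 Also: score merges emission near 667 nm and signal to noise per printed spot across three slides.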 As to conditions: FSTL3 binding, higher = more signal.
Chain of Follistatin-related protein 3 (Homo sapiens) (O95633 whole entry, looked up): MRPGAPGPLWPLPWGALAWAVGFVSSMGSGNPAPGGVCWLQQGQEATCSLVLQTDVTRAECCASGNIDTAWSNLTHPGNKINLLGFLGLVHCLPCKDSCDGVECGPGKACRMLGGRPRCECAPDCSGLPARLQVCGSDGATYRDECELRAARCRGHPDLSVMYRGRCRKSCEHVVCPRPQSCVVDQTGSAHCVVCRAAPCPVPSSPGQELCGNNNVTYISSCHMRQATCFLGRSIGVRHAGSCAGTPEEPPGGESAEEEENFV
In assay [19] the target is Dickkopf-related protein 1 (Homo sapiens) (UniProt O94907). The assay can be described thus: DKK1 binders on small-molecule microarrays, primary screen, biochemical, small-molecule microarray, 635 nm fluorescence scan (AID 1106).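 Also: score merges emission near 667 nm with signal to noise over three replicate slides.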 As to conditions: DKK1 binding, higher = more signal.
Chain of Dickkopf-related protein 1 (Homo sapiens) (O94907 whole entry, looked up): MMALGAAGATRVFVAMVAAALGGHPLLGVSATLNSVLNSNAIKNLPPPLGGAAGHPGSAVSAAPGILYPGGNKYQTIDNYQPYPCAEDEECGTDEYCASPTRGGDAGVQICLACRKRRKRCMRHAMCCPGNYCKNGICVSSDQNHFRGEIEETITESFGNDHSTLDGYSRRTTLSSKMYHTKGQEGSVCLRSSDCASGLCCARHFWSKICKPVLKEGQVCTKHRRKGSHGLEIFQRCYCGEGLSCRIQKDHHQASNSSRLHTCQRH
In assay [20] the test system is Inhibin beta A chain (activin A). Put plainly: INHBA (activin A) binders on microarrays, primary screen, biochemical, small-molecule microarray, 635 nm fluorescence scan (AID 1107).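 Also: mouse activin A protein probed at 4.33 µg/mL on printed slides; score merges bound-protein fluorescence near 667 nm with spot signal-to-noise.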 The following applies: small-molecule microarray binding, higher = more signal.

Structures are written as SMILES. Active and inactive are the calls of the source.

Chain of Torsin-1A-interacting protein 2 (Homo sapiens) (Q8NFQ8 whole entry, looked up): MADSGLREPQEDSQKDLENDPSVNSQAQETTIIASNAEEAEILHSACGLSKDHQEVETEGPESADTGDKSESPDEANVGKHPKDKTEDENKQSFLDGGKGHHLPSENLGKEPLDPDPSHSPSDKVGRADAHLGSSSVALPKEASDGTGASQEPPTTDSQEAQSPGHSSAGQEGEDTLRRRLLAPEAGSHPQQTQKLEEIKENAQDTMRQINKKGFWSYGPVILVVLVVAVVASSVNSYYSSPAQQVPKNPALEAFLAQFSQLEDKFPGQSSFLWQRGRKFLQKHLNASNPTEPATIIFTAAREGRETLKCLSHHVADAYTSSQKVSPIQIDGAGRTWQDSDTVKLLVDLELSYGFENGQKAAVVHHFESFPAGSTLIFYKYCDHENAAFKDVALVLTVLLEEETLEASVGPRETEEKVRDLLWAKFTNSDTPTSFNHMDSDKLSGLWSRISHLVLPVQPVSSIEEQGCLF
Chain of Epidermal growth factor receptor (Homo sapiens) (P00533 whole entry, looked up): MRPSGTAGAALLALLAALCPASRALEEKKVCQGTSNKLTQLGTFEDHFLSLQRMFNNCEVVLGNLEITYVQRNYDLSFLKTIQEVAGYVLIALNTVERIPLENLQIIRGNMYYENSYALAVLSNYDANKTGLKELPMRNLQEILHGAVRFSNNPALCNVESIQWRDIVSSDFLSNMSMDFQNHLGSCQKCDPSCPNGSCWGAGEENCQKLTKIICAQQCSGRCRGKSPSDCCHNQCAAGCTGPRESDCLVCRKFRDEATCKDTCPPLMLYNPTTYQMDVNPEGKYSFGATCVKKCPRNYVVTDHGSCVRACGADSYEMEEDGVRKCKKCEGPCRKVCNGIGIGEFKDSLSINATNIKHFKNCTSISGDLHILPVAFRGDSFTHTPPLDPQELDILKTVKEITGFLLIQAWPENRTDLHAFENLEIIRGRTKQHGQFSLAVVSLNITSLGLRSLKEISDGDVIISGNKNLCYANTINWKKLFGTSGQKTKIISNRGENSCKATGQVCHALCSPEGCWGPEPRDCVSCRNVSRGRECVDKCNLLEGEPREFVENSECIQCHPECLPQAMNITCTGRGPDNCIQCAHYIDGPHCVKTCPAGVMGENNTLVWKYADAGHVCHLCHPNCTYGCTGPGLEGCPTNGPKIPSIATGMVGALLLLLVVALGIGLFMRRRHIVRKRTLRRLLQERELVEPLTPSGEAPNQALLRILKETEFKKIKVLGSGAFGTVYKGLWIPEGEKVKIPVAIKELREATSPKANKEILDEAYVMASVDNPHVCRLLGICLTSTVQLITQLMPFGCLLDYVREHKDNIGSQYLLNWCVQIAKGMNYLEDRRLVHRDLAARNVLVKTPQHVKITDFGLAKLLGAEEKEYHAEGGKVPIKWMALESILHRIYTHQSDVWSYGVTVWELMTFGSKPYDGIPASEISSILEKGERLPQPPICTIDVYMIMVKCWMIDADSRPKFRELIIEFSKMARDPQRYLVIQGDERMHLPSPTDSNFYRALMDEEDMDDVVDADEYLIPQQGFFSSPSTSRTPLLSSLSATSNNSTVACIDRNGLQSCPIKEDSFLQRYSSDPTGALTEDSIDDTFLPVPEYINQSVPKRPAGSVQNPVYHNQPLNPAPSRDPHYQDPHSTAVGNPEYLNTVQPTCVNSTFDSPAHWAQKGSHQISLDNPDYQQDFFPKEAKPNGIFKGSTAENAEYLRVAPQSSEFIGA

As for `CC1CC/C=C\[C@H]2OC34C=CCN(c5ccc6ccccc6c5)C(=O)[C@H]3N(CCCCCO)C(=O)[C@@H]4C2C(=O)O1` (stereo not given in full), the composite z-score in assay [1] is -0.712; in [5], -1.87; in [7], 0.182; in assay [8], -1.21; in assay [9] it was -0.7; in assay [10] it was -0.233. The composite z-score in assay [11] is 0.207; in [12] it was 0.207; in assay [13], 0.62; in assay [15], -1.34; in assay [16], -1.25; in assay [17], 0.0445. For the same compound, the composite z-score is -0.213 in [18], -1.58 in assay [19] and -0.522 in assay [20]. The z-score is 0.231 (inactive) in [2]; 0.0271 (inactive) in assay [3]; -0.32 (inactive) in assay [4]; -0.603 (inactive) in assay [6]; 0.375 (inactive) in [14].

On to `O=C1c2ccccc2[C@@]2(Cc3ccccc3N(Cc3ccccc3)C2=O)[C@H](c2ccc(CO)cc2)N1Cc1ccccc1C(F)(F)F`, for which the composite z-score is -0.325 in assay [1]; 2.03 in assay [5]; -0.222 in assay [7]; -0.848 in assay [8]; 0.117 in assay [9]; -0.243 in assay [10]. The composite z-score was 1.1 in [11]; 0.0463 in [12]; 0.847 in assay [13]; -0.665 in assay [15]; -0.866 in assay [16]; -1.09 in [17]. The composite z-score in assay [18] was -0.71; in [19], -1.38; in assay [20], 0.581. For the same compound, the z-score in assay [2] is 0.376 (inactive); in assay [3] it was -0.666 (inactive); in assay [4], -1.11 (inactive); in assay [6], 0.127 (inactive); in assay [14] it was 0.0517 (inactive).

For `COCCOC(=O)N1C(=O)[C@@]2(c3cc(C#CC4=CCCCC4)ccc31)[C@H](c1ccc(OCCO)cc1)N1[C@H](c3ccccc3)[C@H](c3ccccc3)OC(=O)[C@H]1[C@@H]2C(=O)Nc1nc2ccccc2s1`, the composite z-score in assay [1] was 1.55; in [5] it was 3.06; in assay [7], -0.0242; in assay [8], 0.772; in [9], 1.08; in assay [10] it was -0.0164. The composite z-score in assay [11] was determined as 0.581; in assay [12], 0.0643; in assay [13] it was 0.153; in assay [15], 1.08; in [16] it was 1.29; in assay [17], 0.287. In addition, the figures for the composite z-score in assay [18], in [19] and in assay [20] were 1.12, 0.521 and 0.462, respectively. Also, the z-score in [2] is 1.09 (inactive); in assay [3], 1.04 (inactive); in assay [4] it was 3.21 (inactive); in assay [6], 1.9 (inactive); in [14], -0.831 (inactive).

For the compound `C=C[C@H](C)[C@H](OC(=O)Nc1ccc(OC)cc1)c1ccc(O)c2ccccc12`, the composite z-score in [1] was -0.0544; in assay [5], 0.645; in assay [7], -0.151; in assay [8], 0.585; in [9] it was 0.0103; in assay [10] it was -0.222. In addition, the composite z-score in [11] is 0.443; in [12] it was -0.26; in assay [13], 0.242; in [15], 0.111; in assay [16] it was -0.667; in assay [17] it was -0.587. The composite z-score in [18] is 0.0608; in [19], -0.0641; in assay [20], 0.997. In addition, the z-score was -25.3 (active) in assay [2]; -20.9 (active) in assay [3]; -3.05 (inactive) in assay [4]; 0.355 (inactive) in assay [6]; -0.632 (inactive) in [14].

As to `CC(C)(C)OC(=O)CC[C@@]1(C(N)=O)N=C(c2ccc(OCCCO)cc2)O[C@@H]1c1ccccc1N=[N+]=[N-]`, the composite z-score in assay [1] is 1.16; in [5], 3.41; in assay [7] it was 0.0539; in assay [8], 0.465; in assay [9] it was 0.976; in assay [10] it was -0.019. The composite z-score in assay [11] was 1.73; in [12], 0.751; in assay [13], 0.83; in [15], 1.46; in assay [16], 1.22; in assay [17] it was -0.0882. Also, the composite z-score was 0.616 in assay [18], -0.103 in [19] and 0.988 in [20]. For the same compound, the z-score was 0.745 (inactive) in [2]; -0.86 (inactive) in assay [3]; -0.579 (inactive) in assay [4]; 0.77 (inactive) in assay [6]; -0.809 (inactive) in assay [14].

As for `Cc1ccc(S[C@]2(C(=O)NCCCN(C)C)CC(=O)N(C(C)C)[C@@H]2c2ccc(CO)cc2I)cc1`, the composite z-score is 1.05 in [1]; 2.88 in assay [5]; -0.0654 in [7]; -0.521 in [8]; -0.0055 in assay [9]; -0.142 in assay [10]. Further, the composite z-score is 1.37 in assay [11]; 0.17 in assay [12]; 0.789 in assay [13]; -0.238 in [15]; -0.627 in assay [16]; -0.228 in assay [17]. Besides, the figures for the composite z-score in assay [18], in [19] and in [20] were -0.137, -0.827 and 1.1, respectively. Also, the z-score was -1.25 (inactive) in assay [2]; -2.91 (inactive) in [3]; -1.13 (inactive) in [4]; 0.0601 (inactive) in assay [6]; -1.44 (inactive) in assay [14].

In the case of `C=CCC(OC(C)=O)[C@@H]1[C@@H](N(Cc2ccc(-c3cccc(C(F)(F)F)c3)o2)C(=O)Cc2ccc(OC)cc2)c2cc(OCCCO)ccc2N1C(=O)Cc1ccc(OC)cc1` (stereo not given in full), the composite z-score in assay [1] was -0.0091; in assay [5], -0.106; in assay [7], -0.107; in assay [8] it was -0.239; in [9], -0.869; in assay [10], -0.178. The composite z-score in assay [11] is 0.294; in assay [12], -0.22; in [13], 0.373; in assay [15], -0.593; in [16] it was -1.7; in assay [17], -0.719. Besides, the results for the composite z-score in assay [18], in assay [19] and in assay [20] were -0.391, -0.227 and 0.925, respectively. For the same compound, the z-score is -0.816 (inactive) in assay [2]; -0.566 (inactive) in assay [3]; -0.918 (inactive) in assay [4]; 1.48 (inactive) in assay [6]; -1.94 (inactive) in assay [14].

As for `COc1ccc([Si](C)(C)[C@@H]2[C@@H](CCO)O[C@]3(C(=O)N(Cc4ccccc4)c4ccc(N(C=O)c5ccccc5)cc43)[C@H]2C)cc1`, the composite z-score was 1.28 in [1]; 1.33 in [5]; -0.0479 in [7]; 0.0182 in assay [8]; 0.718 in assay [9]; -0.189 in [10]. The composite z-score in assay [11] was 0.622; in [12], -0.185; in assay [13], -0.025; in [15], 0.454; in [16], -0.141; in assay [17], 0.012. The composite z-score was -0.0895 in [18], 0.169 in [19] and 0.328 in assay [20]. The z-score in [2] is 0.697 (inactive); in assay [3] it was 1.56 (inactive); in assay [4], 7.37 (inactive); in assay [6] it was 0.329 (inactive); in assay [14], -1.1 (inactive).

As for `[N-]=[N+]=NCc1ccccc1C[C@]1(C(=O)NCC(O)CO)COC(c2ccc(OCCCO)cc2)=N1` (stereo not given in full), the composite z-score in assay [1] is 0.638; in assay [5], 2.54; in assay [7], 0.841; in assay [8], -0.185; in assay [9] it was -0.172; in assay [10], 0.204. In addition, the composite z-score in assay [11] was 1.08; in assay [12] it was 1.22; in [13], 1.5; in assay [15], -0.0207; in assay [16], -0.493; in assay [17], -1.13. The composite z-score is 0.324 in assay [18], -0.372 in [19] and 0.462 in [20]. Besides, the z-score was -0.319 (inactive) in [2]; -3.05 (inactive) in assay [3]; 0.113 (inactive) in assay [4]; 1.34 (inactive) in assay [6]; 1.1 (inactive) in assay [14].
